# PubChem BioAssay AID1578 (Sanford-Burnham Center for Chemical Genomics, 2009)
# Out of some 290,000 compounds screened, about 3,000 (1%) were called active. The full list was thinned out, with actives kept by preference. A number with no mark means an inactive call. No stated cut-off is given here; in the data, active means inhibition mostly above about 36% (no sharp cut-off); inactive means mostly below about 34%.
# Experiment: inhibition of NOD1-driven NF-kB reporter – cell-based, luminescence, uHTS, primary screen (AID 1578);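 further: HEK-293T reporter cells stimulated with the NOD1 agonist gamma-tri-DAP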
# Conditions: NOD1-driven NF-kB luciferase reporter cells, at 4 µM, stronger effect = higher value
row,Compound,inhibition
1,N#CCSc1n[nH]c2nc3c(c(=O)n12)C1(CCCCC1)Cc1ccccc1-3,48% (active)
2,Cc1ccc(S(=O)(=O)NCCC(=O)O)cc1,-3.1%
3,Cc1ccc(N(C(=O)Cn2nnc(-c3ccc(C)o3)n2)C(C(=O)NC2CCCC2)c2ccncc2)cc1 (stereo not drawn),-8.9%
4,Cc1ccc(CNC(=O)C2CCN(S(=O)(=O)c3ccc(Br)s3)CC2)cc1,16%
5,Cn1cc([N+](=O)[O-])c(C(=O)Nc2nccs2)n1,-14.6%
6,Cc1nc2cc(NC(=O)c3ccc(Br)s3)ccc2s1,-42.5%
7,C/C(=N\NC(N)=O)c1cccc(Cl)c1,29%
8,COc1cc(/C=N/Nc2ccccn2)cc(OC)c1O,46.4% (active)
9,CC12CN3CC(C)(CN(C1)C3c1ccc(F)cc1)C2 (stereo not drawn),-30.5%
10,Oc1ccccc1/C=N/Nc1cccc2cccnc12,-47.2%
11,O=C(CSc1nccc(=O)[nH]1)NC1CCCC1,-1.9%
12,CCCN1C/C(=C/c2ccc3c(c2)OCO3)C(=O)/C(=C/c2ccc3c(c2)OCO3)C1,67.2% (active)
13,CCn1ncc(NC(=O)Nc2cccc(C(F)(F)F)c2)c1C(N)=O,-12.4%
14,NS(=O)(=O)c1ccc(NC(=S)NCc2ccc(Cl)cc2)cc1,4.1%
15,COc1ccc(C(=O)/C(C#N)=N/Nc2ccccc2[N+](=O)[O-])cc1,42.9%
16,N#Cc1c(-c2ccccc2)nc(SCc2ccc(Cl)cc2)[nH]c1=O,-2.4%
17,COc1ccc(C(=O)N/N=C/c2c(C)[nH]c(=O)[nH]c2=O)cc1,-27.4%
18,O=C(O)c1cccc(NC(=S)N/N=C/c2cccnc2)c1,-15.4%
19,Cc1cc(C(=O)OCC(=O)NC(C)C)c(C)o1,-4%
20,C=C(C)CNC(=O)c1ccc(OC2CCN(S(=O)(=O)N(C)C)CC2)cc1,-27.4%
21,Cc1ccc(C(=O)CSc2ncnc3sc4c(c23)CCCC4)cc1,31%
22,NNC(=O)CCN1CCN(C(c2ccccc2)c2ccccc2)CC1,-18.4%
23,O=C(OCCC1Oc2cccnc2NC1=O)c1ccc(Cl)cc1 (stereo not drawn),-29.2%
24,COc1ccc(/C=C/c2ccc3c(Br)ccc(O)c3n2)cc1,0.6%

row,Compound,inhibition
1,Cc1ccc(-c2cc(C(F)(F)F)c(C#N)c(=O)[nH]2)cc1,1.8%
2,COc1cc(/C=C/CO)cc(OC)c1OC/C=C(\C)CCC=C(C)C,0.8%
3,Nc1nc(Nc2ccc(Cl)cc2)nc(NCCO)c1[N+](=O)[O-],3%
4,CC(C)C(=O)NC(=S)N1CCc2ccccc21,-40.2%
5,CCCc1nc(NCCO)c(C#N)c2c1CCCC2,17.9%
6,CCN(CC)CC(=O)c1c[nH]c2ccc(C)cc12,-11.4%
7,COC1=C(OC)C(=O)C(CCCCCCCCCCO)=C(C)C1=O,87.7% (active)
8,O=C(OCCN1CCCCC1)c1cccc(F)c1,-21.9%
9,CCn1c(SCC(=O)N/N=C/c2ccccc2OCC(=O)O)nnc1-c1ccc(C)cc1,2.1%
10,CCOC(=O)N1CCN(CC(O)COc2c(C)cccc2C)CC1 (stereo not drawn),24.9%
11,Cc1ccccc1NC(=O)CSc1nc(N)c2c3c(sc2n1)CSC(C)(C)C3,-19.5%
12,Cc1ccccc1C(=O)c1c[nH]c(C(=O)NCc2cccs2)c1,2.5%
13,CCCCN(C)C1CCN(C(=S)Nc2ccc(OC)cc2)CC1,-31.8%
14,O=C(Cc1ccccc1F)OCN1C(=O)c2ccccc2C1=O,-15.6%
15,COc1ccc(S(=O)(=O)N2CCCOC2CNC(=O)C(=O)NCCc2ccco2)cc1OC (stereo not drawn),-2.3%
16,Fc1ccccc1NC(=S)NCCc1ccc(Cl)cc1,-79.8%
17,O=C(C1=NNCC1c1ccccc1)C1OC1c1ccccc1 (stereo not drawn),15.8%
18,CC(C)OCCCNC(=O)c1cc(-c2cccnc2)nc2ccccc12,-6.7%
19,COc1ccc(OC(=O)N2CCOCC2)cc1,-16.5%
20,Cc1cc(C(=O)CSc2nnc3ccccn23)c(C)n1-c1ccccc1,82% (active)
21,COc1cc(NC(=O)CNc2cccc(S(=O)(=O)N3CCCC3)c2)cc(OC)c1,-2.7%
22,CCOc1c(Cl)cc(CNc2nnnn2C)cc1OC,-41.1%
23,CCC1CCCCN1S(=O)(=O)c1ccc(NC(=O)c2cccs2)cc1 (stereo not drawn),-29.4%
24,CC1CCCCC1NC(=S)Nc1ccc(Cl)cc1Cl (stereo not drawn),42.2% (active)

row,Compound,inhibition
1,COc1cc2c(c(O)c1OC)-c1c(cc(OC)c(OC)c1OC)C[C@@H](C)[C@@H](C)C2,1.8%
2,COc1ccc(CNCc2ccc3c(c2)OCO3)c(OC)c1OC,-18%
3,CC(C)(Cc1ccc(O)cc1)NC(=O)SCc1ccccc1,72.6% (active)
4,CC(=O)Nc1nc(C)c(-c2csc(Nc3cccc(C(C)=O)c3)n2)s1,3.5%
5,CCOC(=O)C1CCN(C(=O)CCc2ccc(S(=O)(=O)NC(C)C)cc2)CC1,-6.7%
6,CCOC(=O)c1sc(N(Cc2ccccc2)C(=O)CCl)nc1C,28.7% (active)
7,Cc1nc(N)ncc1-c1ccc2c(c1)OCO2,2.9%
8,Cc1nc2cc(NC(=O)Nc3ccccc3Cl)ccc2n1C,53% (active)
9,O=C(/C=C/c1ccc(OCc2ccccc2)c(OCc2ccccc2)c1)c1cccnc1,87.9% (active)
10,Cc1ccc(/C=C2\SC(=S)N(c3cccnc3)C2=O)cc1,-15%
11,Cn1ncc2c(NNC(=O)c3ccc(O)cc3)ncnc21,-28%
12,COC(=O)C(C(=O)OC)C(CC(=O)c1ccc(C)cc1)c1cc(OC)c(OC)c(OC)c1 (stereo not drawn),-3.3%
13,CCc1ccc(-c2cn3nc(C)c(C)nc3n2)cc1,76.1% (active)
14,Cc1cccn2c(=O)c3cc(S(=O)(=O)c4ccc(Br)cc4)c(=N)n(C4CCCC4)c3nc12,-42.6%
15,O=C(O)CCN1C(=O)c2ccc(Oc3ccc([N+](=O)[O-])cc3)cc2C1=O,-1.1%
16,COC(=O)c1cccc(NC(=O)CCSc2ccc(Cl)cc2)c1C,-10.1%
17,CCCNC(=S)NC1CC2CCC(C1)N2Cc1ccccc1 (stereo not drawn),0.5%
18,C=CCN(CC=C)CC(=O)Nc1cccc(Oc2cnccn2)c1,1.4%
19,O=C(CCc1ccccc1O)N/N=C/c1ccc(Sc2cccc3cccnc23)o1,89.3% (active)
20,COc1ccccc1NC(=S)N1CCc2cc(OC)c(OC)cc2C1,-30%
21,Cc1cc(C)c(S(C)(=O)=O)c(S(=O)(=O)c2ccc(Cl)cc2)n1,-33.9%
22,COC(=O)N/N=C/c1c(C)c(C(=O)c2ccc(F)cc2)n2ccccc12,-3.4%
23,O=C(/C=C/c1ccc(F)cc1)NC(=S)Nc1ccccc1C(=O)NC1CCCCC1,12.3%
24,O=C(Cc1ccc(-c2ccccc2)cc1)Nc1ccccc1,-1.9%

row,Compound,inhibition
1,CC1CN(c2nc3c(c(=O)n(C)c(=O)n3C)n2Cc2c(F)cccc2Cl)CC(C)O1 (stereo not drawn),-14.7%
2,CN(C(=O)COc1ccc(Cl)cc1)c1nnc(C23CC4CC(CC(C4)C2)C3)s1,4.5%
3,COc1ccc(N2CCN(C(=O)CSc3nnc4c(C)cc5ccccc5n34)CC2)cc1,-15.6%
4,O=C(c1ccc2c3c(cccc13)CC2)C1CCCN(C(=O)c2ccc[n+]([O-])c2)C1 (stereo not drawn),10.8%
5,Cc1sc2ncnc(N3CCC(C(=O)NNC(=O)c4ccccc4Cl)CC3)c2c1C,5.2%
6,CC(=O)c1c(C)[n+]([O-])c2ccc3c(non3O)c12,-20%
7,O=C(NC(=S)Nc1ncccn1)c1ccc(Cl)cc1Cl,-41.6%
8,CN(CCO)c1ccc(/C=N/Nc2nncc3ccccc23)cc1,57.1% (active)
9,COc1cccc2cc(C(=O)NCc3ccc(C)cc3)c(=N)oc12,18.3%
10,COc1ccc(Cc2nnc(NC(=O)C(C)(C)C)s2)cc1,-7.8%
11,CC(=O)N1[C@H](Cc2ccccc2)C=C[C@]1(C)C(=O)NCCc1c[nH]c2ccccc12,-15.7%
12,COc1cc2c(cc1OC)CN(C(=O)CSc1nc(N)c(C#N)cc1C#N)CC2,6.8%
13,Cc1cc(Cl)n2c(nc3ccccc32)c1C#N,-29.7%
14,COc1ccc(C2c3cc(OC)c(OC)cc3CCN2C(=O)c2ccccc2)cc1OC (stereo not drawn),-31.9%
15,COc1ccc(C(=O)N2CCN(c3nc4ccccc4o3)CC2)cc1OC,19.2%
16,CN1/C(=C/C(=O)CSc2ccccc2C(=O)O)C(C)(C)c2ccccc21,10.5%
17,CC(C)CCNC(=S)Nc1ccc(Br)cc1,-18.8%
18,O=C(NC1CCCC1)c1cc(COc2ccc3ncccc3c2)on1,26.8%
19,CC(=O)N1c2ccccc2C2(O)N=C(C)SC12 (stereo not drawn),66.4% (active)
20,COc1ccc2c(c1OC)C(=O)OC2,33.6% (active)
21,OCCSc1nc(N2CCOCC2)nc(N2CCOCC2)n1,-22.8%
